Laboratory results reported in PubChem BioAssay (NCATS).
Records with an inconclusive call do not appear. Values without a mark were called inactive. Calls of active or inactive are those of the source. Calls follow the shape of the dose curve; as a rule, active = well fitted cell-killing curve with a large enough effect; inconclusive = small, poorly fitted or top-dose-only effect, or effect the other way; inactive = no such curve, though single readings can be large or run the other way.

Assay: Viability qHTS for spleen associated tyrosine kinase inhibitor (SYKi) drug resistant MV4-11 cells (AID 1963824); also: nearly all actives have a fitted effect of over 35% in size
In short: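 CellTiter-Glo luminescence, read 10 min after reagent addition, reports viability after a 72 hr compound exposure. Cells are an MV4-11 line made resistant to SYK inhibition, seeded at 500 per well onto compound-containing plates.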
Potency is read from the fitted curve at half-maximal effect.

## C=C1C[C@@]23CCC4[C@@](C)(CCC[C@@]4(C)C(=O)OC)C2CC[C@@H]1C3 (stereo partly drawn)
  Potency: 6.4 µM (active)

## COc1cc(O)c2c(c1)/C=C/C[C@H](O)[C@H](O)C(=O)/C=C\C[C@H](C)OC2=O
  Potency: 0.259 µM (active)

## COc1ccccc1-c1c[nH]c2ncc(-c3cncc(C(=O)N(C)C)c3)cc12
  Potency: 1.84 µM (active)

## COc1cc(N(C)CCN(C)C)c(N)cc1Nc1nccc(-c2cn(C)c3ccccc23)n1
  Potency: 10.3 µM (active)

## CC(C)c1cc(-c2ccc(F)c3ccccc23)nc(N)n1
  Potency: 5.17 µM (active)

## COC1C=C(C)C(O)(CO)C2(C)CCCC(C)(C)C12 (stereo not drawn)
  Potency: inactive

## C[C@H](NC(c1cccc(C[P+](=O)O)c1)[C@H](C)O)c1ccc(Cl)c(Cl)c1 (stereo partly drawn)
  Potency: inactive

## O=C1CCCC2=C1C(c1ncccc1Br)N=C(Nc1nc3ccccc3o1)N2 (stereo not drawn)
  Potency: 2.59 µM (active)

## CC(=O)OC[C@]12[C@H](OC(C)=O)C(=O)[C@@H]3[C@@H](OC(C)=O)[C@@]14O[C@@]3(C)COC(=O)c1cccnc1[C@@H](C)[C@H](C)C(=O)O[C@@H]([C@H](OC(C)=O)[C@@H]2OC(C)=O)[C@]4(C)O
  Potency: inactive

## C/C=C(\C)C(=O)O[C@H]1C=C(CO)C(=O)[C@H](OC(C)=O)[C@H]1C(C)C
  Potency: 1.8 µM (active)

## CC(=O)Nc1cccc(-c2csc(Nc3cc(C)ccn3)n2)c1
  Potency: 16.4 µM (active)

## CC(C)n1cnc2c(-c3cnc(N)nc3)nc(N3CCOCC3)nc21
  Potency: 3.17 µM (active)

## COc1cc(F)c(F)c(Nc2ccc(I)cc2F)c1NS(=O)(=O)C1(CC(O)CO)CC1 (stereo not drawn)
  Potency: 0.58 µM (active)

## C=C[C@H]1C(O[C@@H]2O[C@H](CO)[C@@H](O)[C@H](O)[C@H]2O)OC=C2C(=O)N3CCc4c([nH]c5ccccc45)C3CC21 (stereo partly drawn)
  Potency: inactive

## COc1cccc(-c2ccc([C@@H](Oc3cc(-c4ccc(C[C@H](N)C(=O)O)cc4)nc(N)n3)C(F)(F)F)cc2)c1
  Potency: 20.6 µM (active)

## COc1cc(/C=C/C(=O)OCC2OC(OC3(CO)OC(CO)C(O)C3O)C(O)C(O)C2O)ccc1O (stereo not drawn)
  Potency: inactive

## O=S(=O)(c1cccc2c(Cl)cccc12)N1CCCNCC1
  Potency: 20.6 µM (active)

## COC1OC(=O)C2=C1C1(C)CCCC(C)(C)C1CC2O (stereo not drawn)
  Potency: inactive

## Cc1cc(Cn2cnc3c2CC(C(=O)O)N(C(=O)C(c2ccccc2)c2ccccc2)C3)ccc1N(C)C (stereo not drawn)
  Potency: inactive

## O=C1Cc2c([nH]c3ccc([N+](=O)[O-])cc23)-c2ccccc2N1
  Potency: 0.502 µM (active)

## CCN(CC)CCOCCOC(=O)C(CC)(CC)c1ccccc1
  Potency: 23.1 µM (active)

## COC1CC/C=C(\C)C(=O)Nc2cc(O)cc(c2)CC(C)CC(OC)C(O)C(C)/C=C(\C)C1OC(N)=O (stereo not drawn)
  Potency: 0.632 µM (active)

## C=CC(C)(O)C(O)CC1C(C)(O)C(O)C(O)C2C(C)(C)CCCC21C (stereo not drawn)
  Potency: inactive

## C[C@H](CCC(=O)O)[C@H]1CC[C@H]2[C@@H]3C[C@H](O)[C@@H]4C[C@H](O)CC[C@]4(C)[C@H]3CC[C@]12C
  Potency: inactive

## CC1(C)CC[C@]2(C(=O)O[C@@H]3O[C@H](CO)[C@@H](O)[C@H](O)[C@H]3O)CC[C@]3(C)C(=CCC4[C@@]5(C)CC[C@H](O[C@@H]6O[C@H](C(=O)O)[C@@H](O)[C@H](O)[C@H]6OC6OC(CO)C(O)C(O)C6O)C(C)(C)C5CC[C@]43C)[C@@H]2C1 (stereo partly drawn)
  viability, % of control: 91% [at 9.25 µM]

## COc1ccc(-c2csc(NC(=O)[C@H]3CCCCN3S(=O)(=O)c3ccc(C)cc3)n2)cc1
  Potency: 5.17 µM (active)

## COc1ccc(C2(CNC(=O)[C@](C)(Cc3c[nH]c4ccccc34)NC(=O)Nc3ccc([N+](=O)[O-])cc3)CCCCC2)nc1
  Potency: 20.6 µM (active)

## CC(C)(O)c1ccc2c(c1)ncn2-c1cccc(-c2ccccc2C#N)c1
  Potency: 18.4 µM (active)

## CCC(C)CNCC(=O)N1CCC2SC=CC2C1COc1cccc(C)c1 (stereo not drawn)
  Potency: 10.3 µM (active)

## C=C1CC[C@@H]2C(C)(C)CCC[C@@]2(C)[C@@H]1CC/C(=C/C(=O)OC)COC(C)=O
  Potency: inactive

## COc1c(C)c2c(c(O)c1C/C=C(\C)CC/C=C(\C)CCC(=O)O)C(=O)OC2
  Potency: inactive

## C=C1C(=O)O[C@@H]2C=C(COC(C)=O)CC/C=C(\CO)CC[C@@H]12
  Potency: 14.3 µM (active)

## COC(=O)N1CCC(n2ncc3c(N4CCOCC4)nc(-c4ccc(NC(=O)Nc5ccc(CO)cc5)cc4)nc32)CC1
  Potency: 0.0184 µM (active)
